High-throughput results: PubChem BioAssay, Broad Institute
NSD2 block: inhibitors of human NSD2, primary screen, biochemical, plate reader, single point | Histone-lysine N-methyltransferase NSD2 (Homo sapiens), O96028 | NSD2-SET H3K36me1 DELFIA fluorescence | inhibition, % at 12.5 µM | actives 0.07% (n = 44,000); in the data active means inhibition above about 54%, passing the limit was not always enough;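 further: inhibitors reduce the monomethyl H3K36 fluorescence signal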
* marks the source's active call; other numbers are inactive results. This is one part of a sample in which hits are shown more often than they occur.

SMILES	NSD2 block
O=C(N/N=C/c1ccc(B(O)O)cc1)c1ccccn1	8
Cc1ccsc1/C=N/NC(=O)CCCCCC(=O)Nc1ccccc1O	2
CCN(CC)c1ccc(/C=N/NC(=O)c2ccc(C(=O)NO)cc2)c(O)c1	11
O=C(COc1ccc2oc3c(c2c1)CCCC3)NCCN1CCOCC1	6
Cc1cc(-c2ccc(N=Nc3cc(S(=O)(=O)O)c4ccccc4c3N)c(C)c2)ccc1N=Nc1cc(S(=O)(=O)O)c2ccccc2c1N	92*
CC(C)c1nc2cc3sc(C(C)C)nc3cc2s1	10
CCC(=O)Nc1ccccc1-c1nnc(SCc2ccccc2)[nH]c1=O	6
O=C(CCCCC(=O)N/N=C/c1cccc(Oc2ccccc2)c1)NO	-1
O=C(NO)c1ccc(C(=O)N/N=C/c2cccc(Oc3ccccc3)c2)cc1	1
O=C(O)c1c(O)cc(OC2OC(CO)C(O)C(O)C2O)cc1/C=C/c1ccccc1 (stereo unspecified)	76*
NC(=O)CN1C(=O)C(O)(C2CCc3ccccc3C2=O)c2ccccc21 (stereo unspecified)	-7
CC(CC[C@]1(C)C2CCC=C(CO)[C@]2(C)CC[C@H]1C)CC(=O)O (stereo partly specified)	-1
COC(=O)CCCCCCC(=O)N/N=C/c1cc(O)ccc1[N+](=O)[O-]	-5
O=C(CCc1ccc(O)cc1)c1ccc(O[C@@H]2O[C@H](CO)[C@H](O)[C@H](O)[C@H]2O)cc1O	15
COc1cc([C@H]2OC[C@H]3[C@@H]2CO[C@H]3c2ccc(OC)c(OC)c2)ccc1O	-1
COc1cc([C@H]2OC[C@H]3[C@@H]2CO[C@@H]3c2ccc(O)c(OC)c2)ccc1O	11
CC(C)(C)c1cc(-c2csc(-c3ccno3)n2)cc(C(C)(C)C)c1O	-6
O=C(/C=C/c1ccc(O)cc1)O[C@@H]1CC(O)(C(=O)O)C[C@@H](OC(=O)/C=C/c2ccc(O)cc2)C1O (stereo partly specified)	63*
CCCCn1c(CSc2ccccn2)cn(-c2nnc(C(C)(C)C)s2)c1=O	1
CC(C)=CCc1c(O[C@@H]2O[C@H](CO)[C@@H](O)[C@H](O)[C@H]2O)cc(O)c2c1O[C@H](c1ccc(O)cc1)CC2=O	70*
COc1ccc(CC(=O)n2nc(-c3ccc(Cl)cc3)nc2NCc2ccco2)cc1OC	-3
O=c1[nH]c(=O)n(Cc2c(Cl)cccc2Cl)cc1F	-1
N#C/C(N)=C(\C#N)N=Cc1ccc(C#N)cc1	3
